JMJD2A Tudor: qHTS Assay for Inhibitors of JMJD2A-Tudor Domain; Lysine-specific demethylase 4A (Homo sapiens), O75164; 4.4% of 390,000 active; Potency, µM (highest dose often 114 µM), for inactives: at the top dose activity change, negative = inhibition, usual class: inhibitors; AID 504339, 2011; AlphaScreen JMJD2A-Tudor / H3K4me3 peptide binding; note: % is set by controls: 0 for no effect and ±100 for the full control effect; nearly all actives have a fitted effect of over 50% in size
Sfp PPTase inh: qHTS Assay for Inhibitors of Bacillus subtilis Sfp phosphopantetheinyl transferase (PPTase); 3.5% of 310,000 active; AID 1490, 2009; 4'-phosphopantetheinyl transferase ffp (Bacillus subtilis), Q9F4F7; Biochemical Sfp PPTase activity, qHTS; Potency, µM, for inactives: largest response in the series, negative = inhibition, hits mostly inhibitors;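 note: the enzyme is Sfp with the accession as filed and its product quenches rhodamine fluorescence; 0% = enzyme reaction without inhibitor and -100% = no enzyme wells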
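With Hepes-Na pH 7.6 buffer containing 10 mM MgCl2, Sfp (15 nM) modified BHQ-2-YbbR (12.5 uM) using rhodamine-CoA (5 uM). Two reads 30 minutes apart at 525/598 nm yielded each well's rate.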
HP1b binding inh: HTS for Inhibitors of HP1-beta Chromodomain Interactions with Methylated Histone Tails | AlphaScreen HP1-beta / biotin-H3K9me3 peptide binding | AID 540317, 2011 | 0.56% of 390,000 active | Chromobox protein homolog 1 (Homo sapiens), P83916 | Potency, µM (top dose mostly 114 µM), for the others: top-dose activity change, negative = inhibition, hits mostly inhibitors; note: nearly all actives have a fitted effect of over 70% in size
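HP1-beta protein (50 nM final) preincubated 30 min at room temperature with biotinylated H3(1-18)K9me3 peptide (50 nM) in PBS pH 7.4, 0.01% Tween-20, then compound added for 30 min. AlphaScreen streptavidin donor/nickel chelate acceptor beads (10 ug/mL final), 30 min dark, luminescence read.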
L3MBTL1 inh: qHTS Assay for the Inhibitors of L3MBTL1. Lethal(3)malignant brain tumor-like protein 1 (Homo sapiens), Q9Y468. AlphaScreen L3MBTL1–H3K9me1 peptide binding. Potency, µM (titrated, usually from 57.1 µM), without a hit: at the top dose activity, negative = inhibition, most hits filed as inhibitors. 0.66% of 230,000 active; note: % is set by controls: 0 for no effect and ±100 for the full control effect; nearly all actives have a fitted effect of over 60% in size
Target sequence (Q9Y468 whole entry, looked up): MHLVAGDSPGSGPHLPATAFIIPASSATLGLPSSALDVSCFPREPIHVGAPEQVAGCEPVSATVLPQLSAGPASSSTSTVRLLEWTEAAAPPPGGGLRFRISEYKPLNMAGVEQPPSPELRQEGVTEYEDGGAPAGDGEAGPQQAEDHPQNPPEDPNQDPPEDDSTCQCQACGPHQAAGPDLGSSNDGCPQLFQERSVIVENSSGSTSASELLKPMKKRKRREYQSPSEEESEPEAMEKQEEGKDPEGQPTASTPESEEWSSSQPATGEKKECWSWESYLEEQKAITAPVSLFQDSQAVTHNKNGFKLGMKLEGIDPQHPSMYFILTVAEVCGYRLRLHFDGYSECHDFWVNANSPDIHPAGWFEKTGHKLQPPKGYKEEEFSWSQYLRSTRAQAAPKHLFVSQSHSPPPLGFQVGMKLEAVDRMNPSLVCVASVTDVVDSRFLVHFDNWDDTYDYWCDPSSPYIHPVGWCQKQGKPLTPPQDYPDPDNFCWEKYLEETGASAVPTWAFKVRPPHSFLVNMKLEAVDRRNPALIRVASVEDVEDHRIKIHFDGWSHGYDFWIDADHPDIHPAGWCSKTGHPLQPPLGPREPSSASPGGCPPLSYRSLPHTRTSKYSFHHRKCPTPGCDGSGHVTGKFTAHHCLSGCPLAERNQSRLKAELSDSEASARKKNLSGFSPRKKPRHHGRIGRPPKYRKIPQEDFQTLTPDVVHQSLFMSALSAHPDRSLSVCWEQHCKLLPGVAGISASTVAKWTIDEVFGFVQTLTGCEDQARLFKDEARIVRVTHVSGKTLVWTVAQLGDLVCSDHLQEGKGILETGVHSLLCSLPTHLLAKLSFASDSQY
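L3MBTL1 (50 nM) pre-complexed 30 min with biotinylated H3(1-15)K9me1 peptide (75 nM), then compounds added for 30 min at room temperature; AlphaScreen streptavidin donor/nickel chelate acceptor beads (10 ug/mL final) read after 30 min dark incubation.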
BAZ2B block: qHTS Assay for Inhibitors of BAZ2B; Bromodomain adjacent to zinc finger domain protein 2B (Homo sapiens), Q9UIF8; AlphaScreen BAZ2B-H3K14Ac peptide displacement; Potency, µM (titrated, usually from 114 µM), inactives show top-dose activity change, negative = inhibition, usual class: inhibitors; 4.4% of 360,000 active; AID 504333, 2011; note: % is set by controls: 0 for no effect and ±100 for the full control effect; nearly all actives have a fitted effect of over 60% in size
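In this displacement format the biotinylated H3(5-23) peptide acetylated at Lys14 serves as ligand at 50 nM, with BAZ2B at 50 nM in PBS pH 7.4 containing 0.01% Tween-20. Donor and acceptor beads are 10 ug/mL final.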
G9a block: qHTS Assay for Inhibitors of Histone Lysine Methyltransferase G9a | 8.8% of 350,000 active | G9a H3K9 monomethylation, AlphaScreen, 2 h | Potency, µM (doses to about 102 µM), for inactives: at the highest dose activity, negative = inhibition, usual class: inhibitors | Histone-lysine N-methyltransferase EHMT2 (Homo sapiens), Q96KQ7 | AID 504332, 2011; note: % is set by controls: 0 for no effect and ±100 for the full control effect; nearly all actives have a fitted effect of over 75% in size
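Enzyme 20 nM + cpd, 15 min RT; add b-H3K9 pep 500 nM / SAM 20 uM; 2 h RT; anti-H3K9me1 Ab 0.5 ug/mL + SA donor / anti-rabbit acceptor beads 20 ug/mL each, 10 min; AlphaScreen read.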
Starred values were filed as active, the others as inactive; ? = inconclusive; · = no result given; [ ] = dose if it differs, or a comment. A selection: hits, their analogues and other compounds. The true share with any hit is near 12%. Calls come from the whole dose curve; as a rule, active = well fitted curve in the direction sought with a large enough effect; inconclusive = small, poorly fitted or top-dose-only effect, or another doubt; inactive = no such curve, though single readings can be large; an effect the other way counts as inactive or inconclusive. Potency is the fitted concentration of half-maximal effect.

SMILES	JMJD2A Tudor	Sfp PPTase inh	HP1b binding inh	L3MBTL1 inh	BAZ2B block	G9a block
CCNc1nc(N2CCOCC2)nc(N(c2ccccc2)c2ccccc2)n1	-24%	1%	37%	-6%	3%	?
COc1ccc(NC(=O)CSc2nnc(Cc3cccn3C)n2-c2ccc(F)cc2)cc1OC	-35%	?	5%	-11%	50µM*	?
CC(C)(C)NC(=O)C1CC(=O)N(CCc2ccc(F)cc2)C1 (centres undefined)	-10%	19%	41%	4%	13%	21%
C=CCN(CC=C)c1nc2ccccc2nc1C(C#N)C(=O)OCCOC (centres undefined)	-20%	1%	36%	-8%	-31%	50µM*
COc1ccc(N=C(NN)c2ccc3ccccc3n2)cc1	-26%	-79%	-12%	-5%	?	8.9µM*
COc1ccc(N2CC(O)=C(c3nc(-c4ccc(F)cc4)cs3)C2=N)cc1Cl	40µM*	-23%	-6%	6%	-3%	23%
c1cncc(-c2csc(NCc3ccco3)n2)c1	?	-1%	0%	·	-38%	13%[12.7 µM]
Cc1cccc(Cn2c(CNS(=O)(=O)c3ccc(C(C)C)cc3)nc3cccnc32)c1	-2%	·	25%[57 µM]	·	1%	5%[59 µM]
O=S(=O)(c1ccccc1)c1nc(-c2ccco2)oc1NCCCN1CCOCC1	-3%	?	27%	-8%	-30%	14µM*
CC(C)=NO[C@@H](C)c1cn([C@@H]2COC[C@@H]2O)nn1	·	3%	·	·	·	·
CN1CCN(c2ncc3nc(-c4cn(C)c5ccccc45)c(=O)n(Cc4cccs4)c3n2)CC1	·	1%	·	·	·	-25%[0.501 µM]
O=C(Nc1nc2ccccc2s1)c1ccc(F)cc1	-6%	11%	34%	17%	?	-5%[59 µM]
NCCCCCc1nnc(SCC(=O)c2ccc(Cl)cc2)o1	-16%	50µM*	26%	-6%	0%	50µM*
O=S(=O)(c1ccccc1)N1CCN(Cc2c(O)ccc3ccccc23)CC1	-13%	·	22%	-4%	·	·
CCN1CCN(c2ccc(NC(=O)c3ccc4c(c3)OCCO4)cc2C)CC1	-16%	·	1%	-5%	?	7.9µM*
C[C@H]1CCC(=O)N([C@H](COc2ccccc2)Cc2ccccc2)CC1	4%	-14%	76%	-1%	9%	32µM*
CC1=C(C#N)C(c2ccoc2)C(C(=O)OCc2ccccc2)=C(N)S1 (centres undefined)	?	-28%	21%	-1%	4%	?
CC(=O)Nc1nc(=O)c2ccccc2s1	-28%	?	16%	1%	4%	22µM*
COc1ccc(-c2nnc3n2N(C(C)=O)C(c2ccc(Cl)c(Cl)c2)=C(C(C)=O)S3)cc1	-5%	·	22%	·	-3%	3%[59 µM]
COc1ccc(CCNC(=O)Cn2cc(S(=O)(=O)Cc3ccc(F)cc3)c3ccccc32)cc1OC	-22%	·	7%	·	-3%	4%[59 µM]
C=CCn1c(O)c(CN2CCCCC2)c(C)c(C#N)c1=O	-16%	-8%	19%	-21%	-33%	50µM*
COC(Cc1ccccc1N1CCCC1=O)OC	-3%	7%	34%	2%	?	56µM*
COc1ccc(NC(=O)c2sc3nc(N4CCOCC4)c4c(c3c2N)CC(C)(C)OC4)cc1	-5%	2%	59%	·	-1%	·
COc1cccc(/C=N/NC(=O)c2ccc(=O)[nH]n2)c1O	79µM*	13%	49%	-21%	50µM*	-4%
C=CCn1c(NC(=O)c2ccc(Br)o2)c(C(=O)OCC)sc1=S	89µM*	?	-39%	4%	-30%	3.2µM*

Assay outcomes (PubChem BioAssay)
